This note sets out measurements from PubChem BioAssay AID2284383 (EPA ToxCast).

The structures appear in SMILES notation. Records with an inconclusive call do not appear. Calls of active or inactive are those of the source. Rule for the calls: active = hit-call score of the fitted dose curve at least 0.9, where 1 is the maximum; inconclusive = response in the unintended direction; inactive = score below 0.9.

In the assay the target is human Retinoic Acid Receptor gamma (RARg) Agonism, RARG (gene 5916) (UniProt P13631). Nature of the assay: ERF_TW_NR_COA_hRARG: Eurofins (ERF) Nuclear Receptor (NR) Functional Coactivator Assay for human Retinoic Acid Receptor gamma (RARg) Agonism. As to the method: ERF_TW_NR_COA_hRARG is a biochemical, single-readout assay that uses extracted gene-proteins in a cell-free assay. Measurements were taken 16 hours after chemical dosing in a 96-well plate. […] It is designed to measure FRET using a type of binding reporter as detected by fluorescence intensity of AM580 with fluorimetry technology.Data from the assay component ERF_TW_NR_COA_hRARG was analyzed at the assay endpoint, ERF_TW_NR_COA_hRARG, in the positive analysis fitting direction relative to DMSO as the negative control and baseline of activity. Using a type of binding reporter, gain-of-signal activity can be used to understand changes in binding as they relate to gene RARG. To generalize the intended target to other relatable targets, this assay endpoint is annotated to the nuclear receptor intended target family, where the subfamily is non-steroidal.
Sequence of human Retinoic Acid Receptor gamma (RARg) Agonism, RARG (gene 5916) (P13631 whole entry, looked up): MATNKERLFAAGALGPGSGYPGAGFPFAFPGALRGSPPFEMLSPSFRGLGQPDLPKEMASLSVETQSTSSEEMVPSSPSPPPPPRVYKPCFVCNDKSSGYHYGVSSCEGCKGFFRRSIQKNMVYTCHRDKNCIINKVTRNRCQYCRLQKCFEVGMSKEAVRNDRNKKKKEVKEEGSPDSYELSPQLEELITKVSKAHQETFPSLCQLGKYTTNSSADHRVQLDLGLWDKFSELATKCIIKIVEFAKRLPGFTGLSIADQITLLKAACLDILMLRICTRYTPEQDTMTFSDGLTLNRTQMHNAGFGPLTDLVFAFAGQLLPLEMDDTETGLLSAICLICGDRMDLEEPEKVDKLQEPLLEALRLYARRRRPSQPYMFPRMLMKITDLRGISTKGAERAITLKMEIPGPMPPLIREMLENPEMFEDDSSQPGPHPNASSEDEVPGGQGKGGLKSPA
Human recombinant retinoic acid receptor […] (RARgamma) receptors expressed in bacteria are used. Test compound and/or vehicle is incubated with the 25 nM receptors and binding buffer in modified Tris-HCl buffer pH 7.4 for 16 hours at 4C. Determination of the amount of complex formed is read spectrofluorimetrically (excitation:337 nm, emission:620/665 nm). Test compound-induced increase in fluorescence by 50 percent or more (>/= 50%) relative to the 0.3 uM AM580 response indicates possible RARgamma receptor agonist activity. […]

On to `C[C@H]1C[C@@H]2[C@H]([C@@H](O)C[C@@]3(C)[C@H]2CC[C@]3(O)C(=O)CO)[C@@]2(C)C=CC(=O)C=C12`, for which the outcome was inactive.
